D1 potentiator: human D1 dopamine receptor positive modulation; P21728; HEK293 TREx D1 cells, calcium flux, dopamine EC20 potentiation; potentiation, % at 10 µM; hit rate 0.036% among 360,000; AID 504651; in the data active = potentiation above about 30%; note: 0% is about no effect
Target sequence (P21728 whole entry, looked up): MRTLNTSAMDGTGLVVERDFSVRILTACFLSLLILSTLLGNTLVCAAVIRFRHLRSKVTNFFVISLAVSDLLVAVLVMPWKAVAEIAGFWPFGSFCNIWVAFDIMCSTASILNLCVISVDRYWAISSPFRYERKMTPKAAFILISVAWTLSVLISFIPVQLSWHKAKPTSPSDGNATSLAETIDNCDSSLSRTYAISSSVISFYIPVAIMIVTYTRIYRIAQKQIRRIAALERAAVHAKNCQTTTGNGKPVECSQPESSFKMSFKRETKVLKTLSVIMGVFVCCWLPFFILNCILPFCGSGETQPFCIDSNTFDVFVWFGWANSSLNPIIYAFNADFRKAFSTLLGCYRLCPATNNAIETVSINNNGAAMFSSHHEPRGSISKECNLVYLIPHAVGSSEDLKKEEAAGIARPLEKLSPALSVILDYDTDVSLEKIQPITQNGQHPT
D1 agonist: agonists of human D1 dopamine receptor; activation, % at 2 µM; P21728; hit rate 1% among 360,000; HEK293 T-REx D1 cells, calcium flux, agonist mode; in the data active = activation above about 30%; note: 0% is about no effect
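Inducible HEK293 T-REx D1 cells, force-coupled to calcium signalling, were plated at 4000 cells/well with tetracycline and held overnight at 30 C. After no-wash calcium dye loading, compound-evoked calcium rise over 180 s flagged agonists.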
D3 antag: antagonists of human D3 dopamine receptor; AID 652054; D3R cells, DiscoveRx beta-arrestin luminescence, antagonist mode; stronger effect = lower value; max response, negative = inhibition, %; hit rate 2.5% among 360,000; in the data active = max response below about -50%; inconclusive = no clear call, values can overlap the other calls; note: % is set by controls: 0 for no effect and ±100 for the full control effect
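Cells plated overnight at 1500 cells/well, then exposed to library compounds with dopamine controls for 90 minutes at 37 degrees C. DiscoveRx reagent added for 30–60 minutes at room temperature; luminescence read, quantitative HTS format.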
DRD3 agonist: D3 dopamine receptor (human) agonism; max activation, %; hit rate 0.58% among 410,000; P35462; D3R DiscoveRx beta-arrestin cells, luminescence, 90 min; in the data active = max activation above about 30%; note: 0% is about no effect
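Cells at 1500/well, incubated overnight, then treated with pinned compounds (dopamine as control) for 90 min at 37 degrees C. DiscoveRx reagent added for 30 - 60 minutes at room temperature; luminescence read.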
D1 antagonist: antagonists of human D1 dopamine receptor; activity change, negative = inhibition, % at 10 µM; P21728; hit rate 3.2% among 360,000; AID 504652; HEK293 TREx D1 cells, calcium flux, dopamine EC80; stronger effect = lower value; in the data active = activity change below about -30%; note: % is set by controls: 0 for no effect and ±100 for the full control effect
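Kinetic fluorescence of a calcium dye serves as the read-out. D1-expressing Hek293 Trex cells, induced overnight at 30 C, are exposed to compound for 180 s before an EC80 dopamine addition, then read 180 s further.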
ERG-DNA inh: ERG Ets/DNA interaction inhibition; fluorescence polarization, His-ERG Ets domain / labelled DNA; Potency, µM (titrated, usually from 76.9 µM), for inactives: at the highest dose FP activity, negative = inhibition, actives largely listed as inhibitors; hit rate 0.028% among 370,000; AID 624246; active = well fitted inhibition curve with a large enough effect in the polarisation, with a control signal flat; inconclusive = small, poorly fitted or top-dose-only effect, or effect the other way, or a change in a side signal; inactive = no such curve, though single readings can be large or run the other way; the % refers to the polarisation;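 note: polarization taken with two DNA probes labelled with fluorescein and Texas red; potency is the fitted concentration of half-maximal effect; % of control where 0% means no effect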
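His-tagged ERG Ets domain (1 uM in the protein solution; 300mM KCl, 50mM Tris-HCl, 1mM EDTA, 1mM DTT, pH 7.5) received compound, then a probe mix of 5 nM fluorescein-DNA and 100nM Texas-615-DNA. Fluorescence polarization was read for both dyes.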
Starred values were filed as active, the others as inactive; ? = inconclusive; / = not tested or not shown; ! = a repeat was not active. An excerpt weighted towards active compounds, which were near 6.1% of everything screened.

SMILES | D1 potentiator | D1 agonist | D3 antag | DRD3 agonist | D1 antagonist | ERG-DNA inh
COc1ccc(N(CC(=O)Nc2nccs2)S(=O)(=O)c2c(C)nn(C)c2C)cc1 | -1 | 0 | -16 | 1 | -55* | 3%
COc1ccc(CNC(=O)C/C(C)=N/NC(=O)C23CC4CC(CC(C4)C2)C3)cc1 | -1 | 2 | -19 | -2 | -3 | 5%
CCOc1ccccc1C(=O)NCCCCNC(=O)c1ccccc1OCC | / | / | 6 | 2 | / | 11%
O=C(c1cc2ccccc2o1)N1CCN(S(=O)(=O)c2c(F)cccc2F)CC1 | -3 | 2 | 22 | -1 | 7 | 3%
Cc1ccccc1N/C(SCc1ccc(Cl)cc1)=C(/C#N)C(=O)NCc1ccco1 | -8 | 13 | -17 | -18 | -17 | -3%
CCCN(CCC)C(=O)Cn1c(=O)n(CCCCC(=O)NC2CCCC2)c(=O)c2ccccc21 | -2 | 4 | -19 | 5 | -5 | 8%
COc1ccc(-c2nc(CN3CCN(Cc4cccc(Cl)c4)CC3)c(C)o2)cc1 | -14 | 1 | -60* | -2 | -16 | 3%
CC1=C(C(=O)N(C)C)C(c2ccc(N3CCOCC3)cc2)NC(=O)N1 (stereo not drawn) | -1 | 6 | 1 | 11 | -3 | -1%
C=COCCNC(=O)Nc1ccc(Cl)c(Cl)c1 | -2 | 47* | -4 | 4 | -57* | /
O=Cc1c(NCc2cccc(F)c2)c2ccccc2[nH]c1=O | -1 | 4 | 0 | 2 | -24 | -4%
Cc1cc(C)c2c(C(C)(C)C)nn(-c3ccccc3)c2n1 | 5 | 1 | 26 | 1 | 5 | -1%
Nc1nc2ccc(OC(F)(F)F)cc2s1 | 2 | 0 | -10 | 1 | -32*! | -6%
O=C(CCNC(=O)c1ccc([N+](=O)[O-])cc1)Nc1ccc(F)cc1 | -1 | 3 | 37 | -1 | -39* | 3%
COc1cc(-c2cc(C(=O)O)c3c(OC)c(OC)c(OC)cc3n2)ccc1O | -8 | 1 | 14 | -3 | -50* | -12%
CC[C@H](C)[C@@H](CO)NC(=O)[C@H]1O[C@@H](n2ccc(=O)[nH]c2=O)[C@H](O)[C@@H]1O | / | / | -105* | -15 | / | /
COc1ccc(Cn2c(C(=O)O)c(CNCc3ccc(C)o3)c3ccc(C)cc32)cc1 | 2 | 0 | / | -12 | 19 | 2%
COc1ccc(OC)c(NC(=O)Nc2ccc3c(c2)CCC3)c1 | -6 | 1 | ? | -22 | -49* | -1%
O=C(Nc1ccc2c(c1)OCO2)C1CCCCN1S(=O)(=O)c1ccc(F)cc1 (stereo not drawn) | -3 | 1 | 22 | 1 | 9 | -12%
COC(=O)Nc1ccc(SCC(=O)c2ccc(Cl)cc2)cc1 | 2 | 2 | -2 | -5 | -32* | 10%
O=C(CCc1ccccc1)NCCC1=CCCCC1 | 14 | 2 | 20 | -6 | -33* | /
CC(=O)c1ccc(OCc2cc(C(=O)N(C)Cc3ccccn3)no2)cc1 | 8 | 3 | 0 | -9 | -73* | 1%
COc1ccc(/C=N/NC(=O)c2nn(-c3ccccc3)c(=O)c3c(N)scc23)cc1 | -10 | 0 | ? | -4 | -15 | 29%
CCc1ccc(NC(=O)c2ccc(S(=O)(=O)NCc3cccnc3)cc2)cc1 | / | 10 | 5 | -4 | -34* | 8%
O=C(NCC(=O)N1CCOCC1)c1ccccc1 | 4 | 4 | 6 | 12 | -1 | -1%
C=CCC[C@@H](Cc1ccc(F)cc1)C(=O)O[C@H](CNC(=O)[C@@H](CC=C)CC(=O)N[C@H](CO)Cc1ccccc1)c1ccccc1 | / | / | 5 | 7 | / | -5%
S=C1NC[C@H](CC2CCCCC2)N1CC1CCCCC1 | -1 | 2 | ? | -50 | 9 | 3%
COc1ccc(C(=O)N/N=C/C(C)c2ccccc2)cc1OC (stereo not drawn) | -3 | 1 | ? | 1 | -2 | -6%
